8 compounds from PubChem BioAssay (Tox21) can be followed below.

The structures appear in SMILES notation. Values joined by “and” are separate entries in the source; they are usually repeats but may differ in a detail not shown here. Equal entries are not always repeated. Results filed as inconclusive are left out. Where a structure was tested more than once in an assay, its records may differ in their call. Active and inactive are the calls of the source. Unless noted, calls come from the whole dose curve.

Experiment [1] can be described thus: Nuclear factor erythroid 2-related factor 2/antioxidant responsive element (Nrf2/ARE) small molecule agonists: luciferase reporter gene qHTS assay in human keratinocytes (AID 1919969; note: nearly all actives have a fitted effect of over 35% in size; note: potency is the fitted concentration of half-maximal effect). (In a reporter assay the amount or activity of a reporter protein is the signal.)
The target in experiment [2] is Gonadotropin-releasing hormone receptor (Homo sapiens) (UniProt P30968). The experiment in a line: Human gonadotropin-releasing hormone receptor (GnRHR) small molecule agonists, calcium flux assay in GnRHR-HEK293 cells (AID 1920063). Note: nearly all actives have a fitted effect of over 35% in size. Summed up: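 Fluorescence kinetics (480 nm excitation, 540 nm emission; 3 min, 1 s steps) report calcium mobilisation in human GnRHR-HEK293 cells in agonist mode. Dye incubation: 1 h, 37 C.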
Chain of Gonadotropin-releasing hormone receptor (Homo sapiens) (P30968 whole entry, looked up): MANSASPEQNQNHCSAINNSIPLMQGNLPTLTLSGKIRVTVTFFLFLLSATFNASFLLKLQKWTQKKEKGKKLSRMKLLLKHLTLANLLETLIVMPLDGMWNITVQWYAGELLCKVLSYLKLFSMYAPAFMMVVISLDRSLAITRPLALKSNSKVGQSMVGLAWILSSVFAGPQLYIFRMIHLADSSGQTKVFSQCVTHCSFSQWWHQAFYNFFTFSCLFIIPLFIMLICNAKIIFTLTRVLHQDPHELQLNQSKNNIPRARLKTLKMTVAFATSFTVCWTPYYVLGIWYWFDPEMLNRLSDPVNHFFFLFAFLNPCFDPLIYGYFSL

Experiment [3] addresses KiSS-1 receptor (Homo sapiens) (UniProt Q969F8). The experiment in a line: Human kisspeptin (KISS1R) small molecule agonists, calcium flux assay in KISS1R-HEK293 cells (AID 1920064; active = well fitted activation curve with a large enough effect in the repeat runs). The procedure, abridged: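 Measures KISS1R agonism through calcium-sensitive dye fluorescence in stably transfected HEK293 cells, read for 3 min after pin-tool compound delivery; 15-point titrations in triplicate.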
Background: A change in cytosolic calcium serves as a functional read-out for many receptors and channels.

Experiment [4] in a line: G protein-coupled receptor (GPCR) small molecule agonists, calcium flux assay: HEK293 wild type cell line counter screen (AID 1920065). The procedure, abridged:
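Readout: fluorescence at 480 nm excitation/540 nm emission, sampled at 1 s intervals for 3 min. Cells had been cultured 18 h, then dye-loaded 1 h at 37 C before compound or ATP addition.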

A short description of experiment [5]: p53 small molecule agonists, cell-based qHTS assay with human liver microsomes (AID 1963577). The procedure, abridged:
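Compounds act here after metabolic activation: human liver microsomes and NADPH, both at 0.5 mg/mL final, were co-added to p53RE-bla cells. Incubation ran 16 h at 37 C, followed by LiveBLAzer detection.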
A general note: Quantitative high-throughput screening tests each substance at several concentrations.

A short description of experiment [6]: p53 small molecule agonists, cell-based qHTS assay with human liver microsomes: qHTS cell viability counter screen (AID 1963579). Note: nearly all actives have a fitted effect of over 45% in size. The procedure, abridged: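 Cells carrying the p53 response-element beta-lactamase reporter are treated for 16 h at 37 C with test compounds in the presence of human liver microsomes and NADPH (both 0.5 mg/mL final); ATP-based CellTiter-Glo luminescence then reports viability.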

The nature of experiment [7]: p53 small molecule agonists, cell-based qHTS assay with rat liver microsomes: qHTS cell viability counter screen (AID 1963580). Note: nearly all actives have a fitted effect of over 45% in size. The procedure, abridged:
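HCT-116 p53RE-bla, 4,000 cells/well, 5 h pre-incubation; cpd + rat liver microsomes 0.5 mg/mL + NADPH 0.5 mg/mL (final); 16 h, 37 C; CellTiter-Glo, 30 min RT; luminescence.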

A short description of experiment [8]: p53 small molecule agonists, cell-based qHTS assay: qHTS cell viability counter screen (AID 1963581). Note: nearly all actives have a fitted effect of over 45% in size. Summed up:
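In the same plates used for the p53 bla reporter, HCT-116 cells given compounds for 16 h at 37 C received CellTiter-Glo; luminescence was recorded 30 min later at room temperature.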

In experiment [9] the target is 5-hydroxytryptamine receptor 2A (Homo sapiens) (UniProt P28223). The experiment in a line: 5-hydroxytryptamine receptor 2A (HTR2A) small molecule antagonists, cell-based qHTS assay (AID 1963586). Note: nearly all actives have a fitted effect of over 45% in size. The procedure, abridged:
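Antagonist-mode intracellular calcium assay: DOI (4 nM) added after 5 min compound pre-incubation at room temperature to dye-loaded HTR2A-CHO cells. Fluorescence followed for 3 min, sampled every second.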

Experiment [10] shares this target. The experiment in a line: 5-hydroxytryptamine receptor 2A (HTR2A) small molecule agonists, cell-based qHTS assay (AID 1963587). Note: nearly all actives have a fitted effect of over 30% in size. Note: potency is the fitted concentration of half-maximal effect. The procedure, abridged:
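Kinetic calcium-flux fluorescence (2 min, 1 sec intervals) after compound addition in agonist mode. HTR2A-CHO cells were cultured 18 h, then dye-loaded 1 h at 37 C.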

The target in experiment [11] is Muscarinic acetylcholine receptor M1 (Homo sapiens) (UniProt P11229). The experiment in a line: Cholinergic receptor muscarinic 1 (CHRM1) small molecule antagonists, cell-based qHTS assay (AID 1963588). Note: nearly all actives have a fitted effect of over 40% in size. The procedure, abridged: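 CHRM1-CHO calcium-flux assay, antagonist mode. Cells were seeded 18 h, dye-loaded 1 h at 37 C and given compound for 5 min at RT, then acetylcholine was added at 50nM. FDSS fluorescence was read 3 min; 15 concentrations, three runs.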
Chain of Muscarinic acetylcholine receptor M1 (Homo sapiens) (P11229 whole entry, looked up): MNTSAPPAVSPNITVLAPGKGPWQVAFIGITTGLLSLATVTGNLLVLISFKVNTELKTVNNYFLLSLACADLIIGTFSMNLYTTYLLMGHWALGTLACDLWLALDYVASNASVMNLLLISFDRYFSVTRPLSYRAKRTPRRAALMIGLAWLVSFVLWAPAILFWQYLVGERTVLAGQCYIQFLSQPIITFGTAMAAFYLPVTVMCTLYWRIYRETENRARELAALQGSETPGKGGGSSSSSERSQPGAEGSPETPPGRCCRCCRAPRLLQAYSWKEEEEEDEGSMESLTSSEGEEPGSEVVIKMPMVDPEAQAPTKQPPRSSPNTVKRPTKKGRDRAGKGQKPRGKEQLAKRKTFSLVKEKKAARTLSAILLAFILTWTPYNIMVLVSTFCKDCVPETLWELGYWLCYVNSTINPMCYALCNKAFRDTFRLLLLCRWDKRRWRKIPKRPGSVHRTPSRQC

The target is the same in experiment [12]. The experiment in a line: Cholinergic receptor muscarinic 1 (CHRM1) small molecule agonists, cell-based qHTS assay (AID 1963589). Note: nearly all actives have a fitted effect of over 35% in size. Summed up:
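Each compound was tested at 15 concentrations across three independent runs on dye-loaded CHO cells stably expressing human CHRM1, reading intracellular calcium fluorescence kinetically at 1 sec intervals.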

Experiment [13] has as its target Beta-2 adrenergic receptor (Homo sapiens) (UniProt P07550). Kind of experiment: Adrenergic beta2 receptor (ADRB2) small molecule antagonists, cell-based qHTS assay (AID 1963592). Note: series mostly up to about 92 µM; nearly all actives have a fitted effect of over 50% in size. Summed up: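 Cells (CHO, stable ADRB2 overexpression) incubated 18-20hr at 37C; compounds added from DMSO; agonist mix (1nM isoproterenol, 100uM IBMX, 25uM Ro-20-1724) added; 0.5hr RT; d2-cAMP and anti-cAMP-cryptate added; 1hr RT; 665/615 nm read.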

Experiment [14] has as its target D(2) dopamine receptor (Homo sapiens) (UniProt P14416). Kind of experiment: Dopamine D2 receptor (DRD2) small molecule agonists, cell-based qHTS assay (AID 1963594). Note: nearly all actives have a fitted effect of over 35% in size. The procedure, abridged:
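cAMP accumulation in DRD2-HEK293 cells measured by HTRF after 1 h detection; compounds added 10 min before NKH477 (200nM […]) forskolin-analogue stimulation, 30 min at room temperature, with Ro20-1724 present at 0.1 mM final.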

A short description of experiment [15]: p53 small molecule agonists, cell-based qHTS assay with rat liver microsomes (AID 1963578). The procedure, abridged:
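Read-out is beta-lactamase reporter fluorescence (LiveBLAzer, 2 h, room temperature, dark) in p53RE-bla cells treated 16 h at 37 C with compound, rat liver microsomes and NADPH, both 0.5 mg/mL final.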

Experiment [16] can be described thus: p53 small molecule agonists, cell-based qHTS assay (AID 1963582; active = well fitted activation curve with a large enough effect in the signal ratio in the repeat runs, not every such curve was filed as active; the % refers to the signal ratio). Summed up:
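Compounds are pin-transferred in DMSO onto p53RE-bla cells and incubated 16 h at 37 C. The B/G FRET beta-lactamase substrate is then applied for 2 h at RT and fluorescence recorded.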

The nature of experiment [17]: cAMP Responsive Elements (CRE) small molecule agonists, cell-based qHTS assay (AID 1963590). Summed up: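 Cell line: CRE-bla HEK 293T; medium DMEM/10% dialyzed FBS/0.1 mM NEAA/1 mM pyruvate/25 mM HEPES; 3 h compound exposure; beta-lactamase FRET readout after 2 h substrate loading at RT.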
The nature of experiment [18]: cAMP Responsive Elements (CRE) small molecule antagonists, cell-based qHTS assay (AID 1963591; active = well fitted inhibition curve with a large enough effect in the signal ratio in the repeat runs, not every such curve was filed as active; the % refers to the signal ratio). The procedure, abridged: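 Inhibition of NKH477-driven (0.25 uM final) CRE-beta-lactamase signal in HEK293T cells, 3 h compound exposure at 37 °C, detected by FRET substrate fluorescence.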
Experiment [19] addresses Beta-2 adrenergic receptor (Homo sapiens) (UniProt P07550). The experiment in a line: Adrenergic beta2 receptor (ADRB2) small molecule agonists, cell-based qHTS assay (AID 1963593).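 Note: CHO cells stably overexpressing human ADRB2.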 Summed up:
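CHO cells stably over-expressing ADRB2 were plated overnight at 37C, then dosed with compounds plus a stimulation mix containing 100uM IBMX and 25uM Ro-20-1724 for 0.5hr at room temperature. cAMP was measured by HTRF competition, 1hr.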

For experiment [20], the target named is D(2) dopamine receptor (Homo sapiens) (UniProt P14416). Kind of experiment: Dopamine D2 receptor (DRD2) small molecule antagonists, cell-based qHTS assay (AID 1963595; active = well fitted inhibition curve with a large enough effect in the signal ratio in the repeat runs, with a control signal flat; the % refers to the signal ratio). Summed up: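 HEK293 cells stably expressing DRD2, preincubated with 0.1 mM Ro20-1724 and compounds 10 min, were stimulated with 200 nM NKH477 plus 12 nM quinpirole for 30 min at room temperature; cAMP measured by HTRF (665/620 nm).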
Chain of D(2) dopamine receptor (Homo sapiens) (P14416 whole entry, looked up): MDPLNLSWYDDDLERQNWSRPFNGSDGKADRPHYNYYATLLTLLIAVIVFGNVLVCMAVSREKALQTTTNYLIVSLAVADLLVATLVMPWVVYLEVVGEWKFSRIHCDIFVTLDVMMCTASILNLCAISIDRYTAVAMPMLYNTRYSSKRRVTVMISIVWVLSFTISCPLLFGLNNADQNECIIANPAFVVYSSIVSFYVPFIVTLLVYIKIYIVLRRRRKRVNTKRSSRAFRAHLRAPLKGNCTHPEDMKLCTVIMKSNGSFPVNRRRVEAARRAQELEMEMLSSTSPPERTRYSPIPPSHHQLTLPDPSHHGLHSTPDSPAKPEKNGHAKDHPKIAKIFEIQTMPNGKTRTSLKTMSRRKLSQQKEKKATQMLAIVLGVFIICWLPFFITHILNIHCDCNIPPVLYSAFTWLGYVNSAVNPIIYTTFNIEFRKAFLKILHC
% is set by controls: 0 for no effect and ±100 for the full control effect.

Chain of Beta-2 adrenergic receptor (Homo sapiens) (P07550 whole entry, looked up): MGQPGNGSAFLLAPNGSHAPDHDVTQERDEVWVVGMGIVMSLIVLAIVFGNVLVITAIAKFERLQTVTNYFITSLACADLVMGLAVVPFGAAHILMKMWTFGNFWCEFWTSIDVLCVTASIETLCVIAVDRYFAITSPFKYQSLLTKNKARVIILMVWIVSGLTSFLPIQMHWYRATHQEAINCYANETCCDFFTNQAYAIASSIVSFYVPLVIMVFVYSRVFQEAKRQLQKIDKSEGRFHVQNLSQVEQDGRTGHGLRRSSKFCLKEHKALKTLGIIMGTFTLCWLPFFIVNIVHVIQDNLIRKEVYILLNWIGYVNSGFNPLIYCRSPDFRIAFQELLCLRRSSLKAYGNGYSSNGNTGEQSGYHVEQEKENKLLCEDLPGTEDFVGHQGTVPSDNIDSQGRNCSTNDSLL
Chain of 5-hydroxytryptamine receptor 2A (Homo sapiens) (P28223 whole entry, looked up): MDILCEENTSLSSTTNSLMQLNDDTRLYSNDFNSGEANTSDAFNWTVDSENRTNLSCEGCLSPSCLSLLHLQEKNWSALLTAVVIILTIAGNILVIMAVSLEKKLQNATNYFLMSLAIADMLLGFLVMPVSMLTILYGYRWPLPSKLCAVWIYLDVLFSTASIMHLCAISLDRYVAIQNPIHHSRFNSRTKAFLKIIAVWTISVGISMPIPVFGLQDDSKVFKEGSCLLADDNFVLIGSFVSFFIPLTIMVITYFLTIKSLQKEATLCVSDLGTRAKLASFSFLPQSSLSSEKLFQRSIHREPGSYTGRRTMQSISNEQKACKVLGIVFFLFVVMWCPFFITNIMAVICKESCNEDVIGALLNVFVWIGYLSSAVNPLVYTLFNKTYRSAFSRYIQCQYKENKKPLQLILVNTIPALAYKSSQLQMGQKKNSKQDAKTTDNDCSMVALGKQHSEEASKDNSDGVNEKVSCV
Chain of KiSS-1 receptor (Homo sapiens) (Q969F8 whole entry, looked up): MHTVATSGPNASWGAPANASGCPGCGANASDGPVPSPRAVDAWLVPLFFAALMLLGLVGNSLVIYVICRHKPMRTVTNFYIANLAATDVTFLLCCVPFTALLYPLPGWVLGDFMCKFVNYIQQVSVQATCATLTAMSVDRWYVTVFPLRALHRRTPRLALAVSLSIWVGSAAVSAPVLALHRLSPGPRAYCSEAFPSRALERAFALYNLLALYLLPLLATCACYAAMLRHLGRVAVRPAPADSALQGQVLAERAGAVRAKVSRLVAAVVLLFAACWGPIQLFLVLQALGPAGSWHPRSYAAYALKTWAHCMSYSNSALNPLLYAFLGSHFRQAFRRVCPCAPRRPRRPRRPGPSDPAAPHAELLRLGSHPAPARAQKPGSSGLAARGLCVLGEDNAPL

Turning to `Cc1c2ccccc2c(C)c2c1ccc1ccccc12`, the Potency is 13.5 µM (active) and 9.69 µM (active) in [1]; 10.9 µM (active) and inactive in experiment [10]. For the same compound, the Potency result in experiment [2], in [3], in [4], in [5], in experiment [6] and in [7] was “inactive” each time. The Potency entry in [8], in experiment [9], in [11], in experiment [12], in experiment [13] and in experiment [14] was “inactive” throughout.

As to `N[C@@H](C(=O)N[C@@H]1C(=O)N2C(C(=O)O)=C(Cl)CS[C@H]12)c1ccccc1`, the activity, positive = activation in [1] is -7.33% [at 8.39 µM] (inactive). The activity change in [2] is -0.646% [at 5.22 µM, stronger effect = higher value] (inactive). Further, the activation in [3] is -2.2% [at 6.97 µM] (inactive); in [4], -0.0598% [at 5.23 µM] (inactive); in experiment [5] it was 0.17% [at 5.99 µM] (inactive); in [15], -0.141% [at 5.99 µM] (inactive); in [16], 0.331% [at 5.99 µM] (inactive); in experiment [10] it was -1.95% [at 7.02 µM] (inactive). Moreover, the figures for the activation in experiment [17] and in experiment [19] were -0.664% [at 8.39 µM] (inactive) and -30.9% [at 8.39 µM] (inactive), respectively. The activity change, negative = cytotoxicity in [7] is 0.042% [at 5.99 µM] (inactive). For the same compound, the activity, negative = inhibition in experiment [11] was 6.01% [at 5.58 µM] (inactive). For the same compound, the activity change, negative = inhibition in experiment [18] was -10.2% [at 8.39 µM] (inactive); in experiment [20], 6.7% [at 8.38 µM] (inactive).

Regarding `Nc1cc(Cl)c([N+](=O)[O-])cc1O`, the Potency result in experiment [1], in experiment [2], in experiment [3], in [4], in [5] and in [6] was “inactive” each time. Moreover, the Potency result in experiment [7], in [8], in experiment [9], in experiment [10], in [11] and in experiment [12] was “inactive” each time. Further, the Potency result in experiment [17], in experiment [13], in experiment [19], in experiment [14] and in experiment [20] was “inactive” throughout.

Turning to `Cc1cccc(O)c1N`, in experiment [1], the Potency was 30.9 µM (active). Further, the Potency entry in experiment [2], in experiment [3], in [4], in [5], in [15] and in experiment [7] was “inactive” each time. The Potency result in experiment [16], in experiment [9], in [10], in experiment [11], in experiment [12] and in [18] was “inactive” each time. The Potency entry in [13], in experiment [14] and in [20] was “inactive” in each case.

For the compound `CCCCN(CCN(CCCC)C(=O)N1CCOCC1)C(=O)N1CCOCC1`, the Potency in experiment [1] is 21.1 µM (active). Also, the Potency result in [2], in experiment [3], in [4], in experiment [5], in experiment [15] and in experiment [8] was “inactive” throughout. The Potency result in [16], in [10], in experiment [11], in experiment [12], in experiment [13] and in [19] was “inactive” each time. Further, the Potency entry in [20] is “inactive”.

With `CCCCNC1CC(C)(C)NC(C)(C)C1`, the Potency result in [1], in experiment [2], in experiment [3], in [4], in [5] and in experiment [6] was “inactive” each time. Further, the Potency result in [7], in experiment [8], in experiment [16], in [9], in experiment [10] and in experiment [11] was “inactive” each time. In addition, the Potency result in [12], in [17], in [18], in experiment [19], in [14] and in experiment [20] was “inactive” each time.

Turning to `CCCOc1ccc2nc(NC(=O)OC)[nH]c2c1`, in experiment [1], the Potency was 7.5 µM (active). The Potency result in experiment [2], in experiment [3], in [4], in experiment [5], in experiment [15] and in experiment [7] was “inactive” in each case. In addition, the Potency entry in [9], in experiment [10], in [11], in experiment [12], in experiment [18] and in experiment [13] was “inactive” throughout. In addition, the Potency entry in experiment [14] and in experiment [20] was “inactive” each time.

Consider `O=C1OC(=O)c2cc(-c3ccc4c(c3)C(=O)OC4=O)ccc21`, for which the Potency in experiment [1] is 48.6 µM (active). In addition, the Potency result in experiment [2], in experiment [3], in experiment [4], in [5], in experiment [15] and in [7] was “inactive” in each case. The Potency result in experiment [8], in experiment [16], in experiment [9], in [10], in experiment [12] and in experiment [17] was “inactive” each time. Also, the Potency entry in experiment [18], in [13], in [19], in experiment [14] and in experiment [20] was “inactive” throughout.
